Experimental data taken from PubChem BioAssay (EPA / NIEHS).
Active and inactive are the calls of the source. Rule for the calls: active = hit-call score of the fitted dose curve at least 0.9, where 1 is the maximum; inactive = score below 0.9.

What was measured:
[1] = ATG_CRE_CIS: Attagene CIS-FACTORIAL HepG2 Assay for human cAMP Responsive Element (CRE) binding protein 3 (AID 2282926); conditions: HepG2 CRE cis-reporter, Attagene multiplexed mRNA; actives raise or lower the signal
Procedure, shortened: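 HepG2 cells transiently transfected with cis-element-driven multiple reporter transcription units; CRE reporter mRNA measured 24 h after dosing by RT-PCR, 6-FAM labelling, HpaI digestion and capillary electrophoresis. Bidirectional fit versus DMSO baseline.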

[2] = molecular target: CCAAT/enhancer-binding protein beta (Homo sapiens) (UniProt P17676); assay: ATG_C_EBP_CIS: Attagene CIS-FACTORIAL HepG2 Assay for human CCAAT/Enhancer Binding Protein (C/EBP) beta (AID 2282927); conditions: HepG2 Attagene cis-factorial transcription factor reporter; actives raise or lower the signal
Procedure, shortened: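 Following a 24 h incubation with test chemical, transfected HepG2 cells yielded RNA whose reporter transcripts were quantified by RT-PCR and fluorescent capillary electrophoresis, with DMSO serving as baseline for bidirectional fitting.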

[3] = ATG_CMV_CIS: Attagene CIS-FACTORIAL HepG2 Assay for human CMV (Internal Marker) (AID 2282928); conditions: HepG2 CMV promoter reporter, transcription factor profiling; actives raise or lower the signal;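 note: endpoint acts as a background internal control marker rather than a target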
Procedure, shortened: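 CMV internal-marker background readout in transiently transfected HepG2 cells bearing cis-regulated reporter units. Reporter mRNA is measured 24 h after dosing by RT-PCR and capillary electrophoresis, with bidirectional fitting against DMSO.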

[4] = ATG_DR4_LXR_CIS: Attagene CIS-FACTORIAL HepG2 Assay for human Liver X Receptor (LXR), DR4 submotif (AID 2282929); conditions: HepG2 Attagene DR4 cis-reporter, mRNA transcription; actives raise or lower the signal
Procedure, shortened: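 Total RNA from 24 h-treated, MRTU-transfected HepG2 cells underwent reverse transcription, PCR, fluorescent primer extension and restriction digestion before capillary electrophoresis. Both increases and decreases in reporter signal were fitted against DMSO.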

[5] = ATG_AP_2_CIS: Attagene CIS-FACTORIAL HepG2 Assay for human Activator Protein 2 (AP-2) (AID 2282932); conditions: HepG2 AP-2 cis-reporter, Attagene transcription factor profiling; actives raise or lower the signal
Procedure, shortened: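 HepG2 cells were transiently transfected with multiple cis-promoter reporter transcription units and dosed for 24 h. Reporter mRNA was measured by RT-PCR with capillary electrophoresis fluorescence; bidirectional fits relative to DMSO baseline.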

[6] = ATG_BRE_CIS: Attagene CIS-FACTORIAL HepG2 Assay for human Bone Morphogenetic Protein (BMP) Response Element (BRE) (AID 2282933); conditions: HepG2 BMP response element reporter, Attagene transcription factor profiling; actives raise or lower the signal
Procedure, shortened: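 After a 24 h chemical treatment, transiently transfected HepG2 cells were lysed for RNA; reporter transcripts were quantified by fluorescent RT-PCR and capillary electrophoresis, normalised to DMSO.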

[7] = molecular target: Retinoic acid receptor alpha (Homo sapiens) (UniProt P10276); assay: ATG_DR5_RAR_CIS: Attagene CIS-FACTORIAL HepG2 Assay for human Retinoic Acid Receptor Alpha (RARE), DR5 submotif (AID 2282934); conditions: HepG2 Attagene cis-factorial RARE DR5 reporter, mRNA; actives raise or lower the signal
Procedure, shortened: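 Endpoint fitted in both directions relative to DMSO as negative control. It reflects DR5 cis-element reporter mRNA induction in transiently transfected HepG2 cells, measured 24 h after dosing through RT-PCR and fluorescent capillary electrophoresis.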

[8] = molecular target: Transcription factor E2F1 (Homo sapiens) (UniProt Q01094); assay: ATG_E2F_CIS: Attagene CIS-FACTORIAL HepG2 Assay for human E2F Transcription Factor 1 (AID 2282935); conditions: HepG2 Attagene cis-reporter, E2F reporter RNA transcripts; actives raise or lower the signal
Procedure, shortened: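 HepG2 cells transiently transfected with multiplexed cis-element reporter units, dosed for 24 h. Reporter mRNA measured by RT-PCR, 6-FAM primer-extension labeling, HpaI digestion and capillary electrophoresis; bidirectional fit versus DMSO baseline.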

[9] = ATG_E_Box_CIS: Attagene CIS-FACTORIAL HepG2 Assay for human Enhancer Box (E-box) (AID 2282936); conditions: HepG2 E-box cis-reporter transcription, actives raise or lower the signal
Procedure, shortened: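 HepG2 cells transiently transfected with multiplexed cis-element reporter units sensing endogenous transcription factor activity; 24 h compound exposure. Reporter mRNA measured by RT-PCR, 6-FAM primer extension, HpaI digestion and capillary electrophoresis; bidirectional fit versus DMSO.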

[10] = ATG_M_61_CIS: Attagene CIS-FACTORIAL HepG2 Assay for M61 Transcription Factor (Internal Marker) (AID 2282937); conditions: HepG2 Attagene CIS-FACTORIAL M61 internal marker reporter; actives raise or lower the signal
Procedure, shortened: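 Transfect HepG2 with MRTUs; dose 24 h; isolate RNA; reverse-transcribe with DNase I treatment; PCR-amplify, FAM-label and cut with HpaI for 2 h at 37 C; resolve by CE. Bidirectional fitting against DMSO.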

[11] = ATG_EGR_CIS: Attagene CIS-FACTORIAL HepG2 Assay for human Early Growth Response 1 (EGR1) (AID 2282938); conditions: HepG2 Attagene CIS-FACTORIAL EGR reporter mRNA; actives raise or lower the signal
Procedure, shortened: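 After a 24 h treatment of transiently transfected HepG2 cells, total RNA was reverse-transcribed and reporter sequences PCR-amplified, labelled and run on capillary electrophoresis. Reporters sit under cis-regulatory promoters sensing endogenous factors.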

[12] = ATG_M_19_CIS: Attagene CIS-FACTORIAL HepG2 Assay for M19 Transcription Factor (Internal Marker) (AID 2282939); conditions: HepG2 Attagene CIS-FACTORIAL M19 internal marker reporter; actives raise or lower the signal
Procedure, shortened: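 In this multiplexed cell assay, transiently transfected HepG2 reporter units report endogenous transcription-factor activity; after 24 hours of treatment, labelled reporter cDNA fragments are quantified by capillary electrophoresis and fitted bidirectionally against DMSO.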

[13] = ATG_ERE_CIS: Attagene CIS-FACTORIAL HepG2 Assay for Estrogen Response Element (ERE) (AID 2282940); conditions: HepG2 ERE cis-reporter, Attagene RNA transcript; actives raise or lower the signal
Procedure, shortened: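 Measuring endogenous transcription factor output, the assay doses transfected HepG2 cells for 24 hours and quantifies reporter transcripts by fluorescent RT-PCR and capillary electrophoresis, with DMSO as baseline.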

[14] = ATG_Ets_CIS: Attagene CIS-FACTORIAL HepG2 Assay for human Erythroblast Transformation Specific (ETS) (AID 2282941); conditions: HepG2 ETS cis-reporter transcription, actives raise or lower the signal
Procedure, shortened: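 HepG2 cells transfected with multiple cis-regulated reporter units measuring endogenous ETS-driven transcription, 24 h after dosing. Reporter mRNA quantified by RT-PCR with capillary electrophoresis; bidirectional fit relative to DMSO.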

[15] = molecular target: Hepatocyte nuclear factor 3-beta (Homo sapiens) (UniProt Q9Y261); assay: ATG_FoxA2_CIS: Attagene CIS-FACTORIAL HepG2 Assay for human Forkhead box A2 (FOXA2) (AID 2282942); conditions: HepG2 cis-reporter transcription factor activity, 24 h; actives raise or lower the signal
Procedure, shortened: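 24 h dosing of HepG2 bearing cis-reporter constructs; mRNA readout by RT-PCR/CE fluorescence; bidirectional fit, DMSO baseline.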

[16] = ATG_FoxO_CIS: Attagene CIS-FACTORIAL HepG2 Assay for human Forkhead box O (FoxO) (AID 2282943); conditions: HepG2 Attagene cis-reporter, FoxO element, mRNA; actives raise or lower the signal
Procedure, shortened: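 Values reflect reporter mRNA induction or loss in HepG2 cells 24 h post-dosing, fitted bidirectionally with DMSO as negative control and baseline. Detection used RT-PCR and fluorescence capillary electrophoresis.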

[17] = ATG_GATA_CIS: Attagene CIS-FACTORIAL HepG2 Assay for human GATA Binding Protein (AID 2282944); conditions: HepG2 GATA cis-element reporter, Attagene multiplex mRNA; actives raise or lower the signal
Procedure, shortened: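 Measures endogenous transcription factor-driven reporter mRNA in HepG2 cells transiently carrying cis-regulated constructs. 24 h dosing; RNA via oligo(dT) reverse transcription, PCR, HpaI digestion, capillary electrophoresis; fitted relative to DMSO.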

[18] = ATG_AP_1_CIS: Attagene CIS-FACTORIAL HepG2 Assay for human Activator Protein 1 (AP-1) (AID 2282931); conditions: HepG2 Attagene cis-factorial AP-1 reporter mRNA; actives raise or lower the signal
Procedure, shortened: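 HepG2, transient cis-reporter transfection; 24 h; readout RT-PCR/CE fluorescence; DMSO baseline, gain and loss fitted.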

[19] = molecular target: Aryl hydrocarbon receptor (Homo sapiens) (UniProt P35869); assay: ATG_Ahr_CIS: Attagene CIS-FACTORIAL HepG2 Assay for human Aryl Hydrocarbon Receptor (Ahr) (AID 2282930); conditions: HepG2 AhR cis-factorial reporter transcription; actives raise or lower the signal
Procedure, shortened: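 Values derive from bidirectional fitting against DMSO negative control. Underlying signal: cis-element reporter mRNA in transiently transfected HepG2, harvested 24 h post-dose and measured by RT-PCR plus capillary electrophoresis.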

Measured: AC50

Chain of Retinoic acid receptor alpha (Homo sapiens) (P10276 whole entry, looked up): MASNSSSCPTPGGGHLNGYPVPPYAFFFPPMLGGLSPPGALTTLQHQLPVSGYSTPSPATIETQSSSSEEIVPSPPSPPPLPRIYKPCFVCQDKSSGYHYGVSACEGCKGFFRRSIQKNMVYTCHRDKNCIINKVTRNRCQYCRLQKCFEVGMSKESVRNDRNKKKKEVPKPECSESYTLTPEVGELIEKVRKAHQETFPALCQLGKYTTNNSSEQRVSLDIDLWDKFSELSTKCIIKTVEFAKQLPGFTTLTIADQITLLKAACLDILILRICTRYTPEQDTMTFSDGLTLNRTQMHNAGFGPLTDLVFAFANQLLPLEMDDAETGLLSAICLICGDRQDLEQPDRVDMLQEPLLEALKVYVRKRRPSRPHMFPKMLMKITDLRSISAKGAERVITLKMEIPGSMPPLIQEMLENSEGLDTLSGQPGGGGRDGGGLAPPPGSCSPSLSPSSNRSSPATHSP
Chain of Transcription factor E2F1 (Homo sapiens) (Q01094 whole entry, looked up): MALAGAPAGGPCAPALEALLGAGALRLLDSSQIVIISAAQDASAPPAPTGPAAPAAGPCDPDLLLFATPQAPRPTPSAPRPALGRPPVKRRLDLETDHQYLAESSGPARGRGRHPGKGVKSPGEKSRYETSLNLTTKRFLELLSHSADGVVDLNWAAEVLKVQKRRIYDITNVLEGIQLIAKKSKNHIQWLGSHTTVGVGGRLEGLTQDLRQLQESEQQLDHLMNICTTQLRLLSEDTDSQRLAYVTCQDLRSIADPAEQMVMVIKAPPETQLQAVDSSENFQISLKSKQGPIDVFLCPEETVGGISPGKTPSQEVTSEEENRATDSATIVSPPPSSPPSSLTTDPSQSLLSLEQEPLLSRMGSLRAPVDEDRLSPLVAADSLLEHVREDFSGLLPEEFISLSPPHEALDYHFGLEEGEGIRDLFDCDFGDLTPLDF
Chain of Hepatocyte nuclear factor 3-beta (Homo sapiens) (Q9Y261 whole entry, looked up): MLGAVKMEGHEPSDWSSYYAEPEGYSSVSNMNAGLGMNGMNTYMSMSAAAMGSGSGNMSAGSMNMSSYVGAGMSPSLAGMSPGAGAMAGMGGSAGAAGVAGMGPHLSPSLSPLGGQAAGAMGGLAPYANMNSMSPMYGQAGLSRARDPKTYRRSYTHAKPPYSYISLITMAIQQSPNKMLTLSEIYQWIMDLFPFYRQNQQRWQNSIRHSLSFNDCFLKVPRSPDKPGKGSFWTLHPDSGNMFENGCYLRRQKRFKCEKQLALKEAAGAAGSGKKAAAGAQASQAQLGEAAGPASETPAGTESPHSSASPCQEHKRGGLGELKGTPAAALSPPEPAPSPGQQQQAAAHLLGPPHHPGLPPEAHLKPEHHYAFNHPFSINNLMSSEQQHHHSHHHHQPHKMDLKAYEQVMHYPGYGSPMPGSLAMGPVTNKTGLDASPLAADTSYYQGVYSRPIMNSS
Chain of CCAAT/enhancer-binding protein beta (Homo sapiens) (P17676 whole entry, looked up): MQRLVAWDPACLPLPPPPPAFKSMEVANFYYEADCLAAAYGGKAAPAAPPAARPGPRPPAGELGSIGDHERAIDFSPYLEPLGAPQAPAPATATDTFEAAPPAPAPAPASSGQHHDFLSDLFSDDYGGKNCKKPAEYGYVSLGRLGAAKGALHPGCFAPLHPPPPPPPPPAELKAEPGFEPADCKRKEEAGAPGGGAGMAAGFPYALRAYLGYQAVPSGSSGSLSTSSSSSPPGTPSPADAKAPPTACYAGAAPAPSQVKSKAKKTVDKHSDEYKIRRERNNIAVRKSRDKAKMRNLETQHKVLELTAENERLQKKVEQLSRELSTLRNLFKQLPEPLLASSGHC
Chain of Aryl hydrocarbon receptor (Homo sapiens) (P35869 whole entry, looked up): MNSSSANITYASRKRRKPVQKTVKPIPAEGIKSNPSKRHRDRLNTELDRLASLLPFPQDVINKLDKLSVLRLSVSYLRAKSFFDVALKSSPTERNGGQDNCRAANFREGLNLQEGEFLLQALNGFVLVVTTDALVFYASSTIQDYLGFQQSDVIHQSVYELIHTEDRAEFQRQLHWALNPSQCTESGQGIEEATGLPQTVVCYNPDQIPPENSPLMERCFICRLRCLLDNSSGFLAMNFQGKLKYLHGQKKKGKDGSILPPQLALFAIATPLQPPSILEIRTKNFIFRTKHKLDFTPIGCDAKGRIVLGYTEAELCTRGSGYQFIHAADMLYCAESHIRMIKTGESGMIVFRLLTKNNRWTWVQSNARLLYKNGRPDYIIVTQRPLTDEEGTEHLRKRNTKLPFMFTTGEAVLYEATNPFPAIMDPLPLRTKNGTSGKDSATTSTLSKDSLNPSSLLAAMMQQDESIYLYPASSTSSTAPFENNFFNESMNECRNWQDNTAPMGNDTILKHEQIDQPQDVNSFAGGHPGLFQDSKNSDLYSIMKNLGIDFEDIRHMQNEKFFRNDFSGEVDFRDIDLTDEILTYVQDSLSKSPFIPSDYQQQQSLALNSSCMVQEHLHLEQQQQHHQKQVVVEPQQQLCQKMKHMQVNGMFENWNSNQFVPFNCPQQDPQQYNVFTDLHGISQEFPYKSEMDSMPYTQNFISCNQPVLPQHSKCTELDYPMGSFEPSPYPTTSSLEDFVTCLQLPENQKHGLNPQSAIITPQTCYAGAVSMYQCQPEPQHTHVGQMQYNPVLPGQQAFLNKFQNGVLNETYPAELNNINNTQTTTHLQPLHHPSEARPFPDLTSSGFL

CCCCCc1cccc(=O)o1
not listed: [18] | [19]
inactive: all other assays above

CC12CCC(C1)C(C)(C)C2O (centres undefined)
not listed: [19]
inactive: all other assays above

CCCCCCCCCCCCCC(=O)OCC
not listed: [18] | [19]
inactive: all other assays above

CC(C)(C)C1CCC(O)CC1 (centres undefined)
not listed: [9] | [13] | [19]
inactive: all other assays above

CCCc1ccc(O)cc1
active: [4] 70.5 µM | [13] 26.8 µM
not listed: [19]
inactive: all other assays above

CCCCCC1C(=O)CCC1CC(=O)OC (centres undefined)
not listed: [4]
inactive: all other assays above

O=C(O)CS
not listed: [4] | [10]
inactive: all other assays above

OC[C@H]1O[C@@H](O[C@H]2[C@H](O)[C@@H](O)[C@H](O)O[C@@H]2CO)[C@H](O)[C@@H](O)[C@H]1O
not listed: [19]
inactive: all other assays above
